Rows were chosen to be rich in hits. Some 8% of all compounds tested hit in one or more screens of this group.
ELG1 repair inh: blocks ELG1-dependent DNA repair in HEK293T cells | HEK293T ELG1-luciferase reporter, luminescence, 16 h; DNA damage induced by 5-fluorouridine | Potency, µM (doses to about 46.1 µM), for inactives: at the top dose activity change, negative = inhibition, actives largely listed as inhibitors | hit rate 2.3% among 330,000 | AID 504467; note: potency is the fitted concentration of half-maximal effect; nearly all actives have a fitted effect of over 55% in size
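HEK293T cells expressing luciferase-tagged ELG1 (2,000/well) received 5-Fluorouridine plus compound or DMSO for 16 hr at 37 °C. Luciferase was read by ONE-Glo luminescence after 30 min at room temperature.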
RORgamma inh: inhibitors of mouse ROR gamma transcriptional activity. Potency, µM (series often up to 53.6 µM), inactives show at the top dose activity change, negative = inhibition, hits mostly inhibitors. P51450. Drosophila S2 Gal4-RORgamma UAS-luciferase reporter, 20 h. hit rate 5.4% among 310,000; note: potency is the fitted concentration of half-maximal effect; nearly all actives have a fitted effect of over 60% in size
Target sequence (P51450 whole entry, looked up, the tested form may be a part): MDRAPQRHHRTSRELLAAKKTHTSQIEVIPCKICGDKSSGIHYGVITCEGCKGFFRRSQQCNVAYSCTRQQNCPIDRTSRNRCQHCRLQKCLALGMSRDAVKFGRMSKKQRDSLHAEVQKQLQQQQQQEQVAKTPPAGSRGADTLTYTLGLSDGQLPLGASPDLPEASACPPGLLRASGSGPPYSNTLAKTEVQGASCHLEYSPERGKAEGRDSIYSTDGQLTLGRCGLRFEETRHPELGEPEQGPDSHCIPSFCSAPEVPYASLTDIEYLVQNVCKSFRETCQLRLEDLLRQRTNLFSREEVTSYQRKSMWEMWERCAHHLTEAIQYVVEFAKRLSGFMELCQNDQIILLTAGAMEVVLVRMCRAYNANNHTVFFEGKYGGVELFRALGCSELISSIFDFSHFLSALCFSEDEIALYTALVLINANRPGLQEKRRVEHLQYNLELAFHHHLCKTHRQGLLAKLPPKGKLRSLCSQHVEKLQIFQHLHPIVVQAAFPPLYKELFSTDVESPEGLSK
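Using a luciferase readout, inhibitors were identified by reduced reporter activity in Drosophila cells coexpressing a copper-inducible Gal4–ROR gamma fusion and UAS-driven Photinus luciferase, incubated 20 hr after 700 uM copper sulfate.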
FBPA coupling cs: inhibits coupling enzyme system, counter-screen for aldolase hits | activity change, negative = inhibition, % at 58.2 µM, hits read low | hit rate 0.67% among 290,000 | coupling enzyme system counterscreen, AmpLite Red fluorescence | AID 2472; in the data active = activity change below about -30%
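Coupling enzymes only (glyceraldehyde-3-phosphate) + compound, at 57.5 uM final, 10 min RT; add substrate/coupling/AmpLite Red mix, 20 min RT; fluorescence ex 525/em 598 nm. Actives flag coupling-system interference.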
VP16 counter: Gal4-VP16 reporter inhibition counter-screen; Drosophila S2 Gal4-VP16 UAS-luciferase, luminescence, 20 h; Potency, µM (doses to about 53.6 µM), for the others: at the highest dose activity, negative = inhibition, usual class: inhibitors; hit rate 3.5% among 310,000;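 note: Gal4-VP16 expression switched on by copper sulfate through the metallothionein promoter; potency is the fitted concentration of half-maximal effect; nearly all actives have a fitted effect of over 50% in size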
TSHR antag: antagonists of human thyroid stimulating hormone receptor | P16473 | TSHR-expressing cells, TSH-stimulated cAMP HTRF, 2 h; active compounds read low | activity change, negative = inhibition, % at 11.5 µM | hit rate 0.2% among 330,000;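 active = activity change below a set negative limit, meaning inhibition stronger than a set level, cut at about -70% in these data; inconclusive = activity change between two set negative limits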
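Antagonism was scored as loss of TSH-driven cAMP in TSHR cells, stimulated with 4nM TSH (EC80) for 2 hours at 37 deg C and detected by homogeneous HTRF competition immunoassay.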
* hit, by the source's call; u = inconclusive; x = no result shown; [ ] = remark or other dose. Unless noted, calls come from the whole dose curve; as a rule, active = well fitted curve in the direction sought with a large enough effect; inconclusive = small, poorly fitted or top-dose-only effect, or another doubt; inactive = no such curve, though single readings can be large; an effect the other way counts as inactive or inconclusive. % is set by controls: 0 for no effect and ±100 for the full control effect.

SMILES	ELG1 repair inh	RORgamma inh	FBPA coupling cs	VP16 counter	TSHR antag
[O-]/C(=C(\C(=S)Nc1ccc(SC(F)F)cc1)[n+]1ccccc1)c1ccc(Cl)cc1Cl	15µM*	-31%	1	3%	-10
CCc1noc(C)c1C(=O)OC(C)C(=O)Nc1ccccc1OC (stereo unspecified)	5%	x	x	x	-5
COC(=O)C1=C(C)N(CC2CC2)C(=O)N[C@H]1CCc1ccccc1	x	-12%	-1	-10%	x
O=[N+]([O-])c1ccc(-c2nnc3n2CCCCC3)cc1	17%	2%	1	1%	6
COc1ccc(Cn2c(C(C)C)nc3sc4ccccc4c(=O)c3c2=O)cc1	-8%	-13%	3	-4%	1
Nc1ncnc2c1ncn2[C@@H]1O[C@H](CNC(=O)[C@@H]2C[C@H](F)CN2)[C@@H](O)[C@H]1O	11%	x	x	x	6
S=c1nc(-c2ccc(Br)cc2)[nH]c2ccccc12	u	u	2	-4%	-1
O=C(NC(=S)NCCC1=CCCCC1)c1cccnc1	-15%	4µM*	0	u	-10
COc1ccc(N2CSC3=C(C#N)C(c4cc(OC)ccc4OC)CC(=O)N3C2)c(OC)c1 (stereo unspecified)	-25%	u	-46*	u	-1
COc1ccc(N2CCOCC2)c(NC(=O)c2cccnc2)c1	-8%	u	x	6%	-5
Cc1cccc(-c2nn(-c3ccccc3)cc2C(=O)N(C)CC(=O)Nc2ccc(N3CCOCC3)cc2)c1	12µM*	x	x	x	2
C[C@]12c3[nH]c4ccccc4c3CCN1C(=O)C(CC(=O)NCCN1CCOCC1)C[C@@H]2C(=O)N1CCCCC1 (stereo partly specified)	10%	x	x	x	-4
CCCCn1c(-c2c(Cl)c(C)nn2C)n[nH]c1=S	u	2.2µM*	3	-2%	-41
OCCCNc1ccccc1	x	0%	x	-5%	x
COc1ccc(C(=O)/C=C/c2ccc(OC)cc2OC)c(O)c1	u	0.79µM*	0	21%	-28
O=C1c2ccccc2NC(c2ccc([N+](=O)[O-])cc2)N1O (stereo unspecified)	u	11µM*	0	3%	-5
CS(=O)(=O)Nc1cccc(-c2ccc3ncnc(NC4CC4)c3c2)c1	x	u	-3	-28%	x
CC(C)[C@H](NC(=O)c1ccccc1)C(=O)NC1=NCCS1	12%	x	x	x	5
COc1ccc2cc(C(=O)C3CCCN(Cc4ccccn4)C3)ccc2c1 (stereo unspecified)	-13%	3.2µM*	-3	u	0
C=CCNC(=S)/N=c1/scc(C)n1C	u	u	-2	-1%	5
CCN(CC)C(=O)CSc1nc2ccc(NC(=O)CSc3nccn3C)cc2s1	21µM*	u	3	3%	-7
CCOC(=O)N1CCC(NC(=O)c2ccc3c(c2)sc2nc(-c4cccc(OC)c4)cn23)CC1	2.9µM*	-8%	2	4%	-38
CN=c1scc(-c2ccccc2F)n1/N=C/c1ccc[nH]1	u	0.022µM*	-1	0.63µM*	-3
CSc1ccccc1NC(=O)c1ccccn1	u	0.45µM*	0	1.3µM*	-10
N#Cc1cc2c(nc1SCc1nc3ccccc3[nH]1)CCC2	u	10µM*	-3	11µM*	-18
SMILES	ELG1 repair inh	RORgamma inh	FBPA coupling cs	VP16 counter	TSHR antag
COc1ccccc1NC(=O)N1CCN(C(=O)c2ccco2)CC1	0%	-1%	x	1%	-7
CC(=O)Nc1ccc(NC(=O)c2nc(S(=O)(=O)Cc3ccccc3)ncc2Cl)cc1	u	2.2µM*	x	0.35µM*	u
O=C(Nc1ccc(C(=O)N2CCCC2)cc1)c1ccc(F)cc1Cl	11%	24%	1	0%	32
O=C(NC(=S)Nc1ccccc1N1CCCC1)c1ccco1	-5%	18%	-38*	-6%	19
CCN1CCN(C(=O)C2CCN(C(=O)c3cc4sccc4n3CC)CC2)CC1	-17%	0%	1	-8%	15
S=c1[nH]nc(C23CC4CC(CC(C4)C2)C3)n1Cc1ccco1	-2%	1.3µM*	2	11µM*	-9
CN(C(=O)Cn1nnc(-c2ccccc2)n1)C1CCS(=O)(=O)C1 (stereo unspecified)	29%	x	x	x	2
COc1cc2c(cc1OC)-c1cc(Nc3ccccc3)nc(=O)n1CC2	5%	-9%	9	-8%	1
COc1ccc(C(=O)Nc2ccccc2N2CCOCC2)cc1Br	-9%	18µM*	0	-21%	-3
Nc1nnc(SCC(=O)Nc2sc3c(c2C(=O)c2ccccc2)CCCC3)s1	-13%	22µM*	-3	u	-4
O=C(/C=C/c1ccccc1)NC(NC(=S)Nc1ccc(Cl)cc1)C(Cl)(Cl)Cl (stereo unspecified)	-16%	u	1	10µM*	-26
CN(C)S(=O)(=O)c1ccc(NC(=S)NC(=O)Cc2ccccc2)cc1	6%	-18%	-2	10%	2
COC1C=CO[C@@]2(C)Oc3c(C)c(O)c4c(O)c(c(C=NN5CCN(C)CC5)c(O)c4c3C2=O)NC(=O)/C(C)=C\C=CC(C)C(O)[C@@H](C)C(O)C(C)[C@H](OC(C)=O)C1C (stereo partly specified)	x	-4%	-24	1%	x
CCOc1ccc(NC(=O)CCC(=O)Oc2ccc(C)cc2)cc1	23%	-11%	0	-13%	-3
O=C(Nc1ccccc1)c1ccc(S(=O)(=O)N2CCCC2)cc1	-1%	13%	0	2%	-11
Cc1ccc(S(=O)(=O)Oc2ccccc2/C=N/NC(=O)c2c(Cl)cnn2C)cc1	u	3.2µM*	-5	u	-8
NC(=S)Cc1ccc(Cl)cc1Cl	-4%	u	-1	u	0
O=C(c1cccc(F)c1)N1CCC2(CC1)CCN(c1ccccn1)CC2	x	-21%	-2	2%	x
COc1cccc(C(=O)Nc2ccc(-c3nc4ccccc4o3)c(O)c2)c1	u	5µM*	-1	7.1µM*	-43
CC(C)C[C@@H]1NC(=O)[C@H](Cc2ccccc2)N(C)C(=O)[C@H](C)NC(=O)c2ccccc2NC(=O)[C@H](Cc2ccc(O)cc2)N(C)C1=O	6.5µM*	14%	-3	-10%	-10
O=C(Nc1ccccc1Cl)N1CCN(c2ccc3nnc(-c4ccccc4)n3n2)CC1	13µM*	28%	0	-3%	7
CCOC(=O)C1CCN(S(=O)(=O)c2cccc3nonc23)CC1	-1%	-27%	0	2%	1

Screening results: PubChem, National Center for Advancing Translational Sciences (NCATS)
